Compound activity as filed in PubChem BioAssay.
D2 antagonist – antagonizes the human D2 dopamine receptor; HEK293 TREx D2 cells, calcium flux, dopamine EC80; AID 485344; 340,000 compounds, 2% hits; inhibition, % at 10 µM; in the data active = inhibition above about 30%; inactive = below that, where a call was filed; also: 0% is about no effect
Target sequence (P14416 whole entry, looked up): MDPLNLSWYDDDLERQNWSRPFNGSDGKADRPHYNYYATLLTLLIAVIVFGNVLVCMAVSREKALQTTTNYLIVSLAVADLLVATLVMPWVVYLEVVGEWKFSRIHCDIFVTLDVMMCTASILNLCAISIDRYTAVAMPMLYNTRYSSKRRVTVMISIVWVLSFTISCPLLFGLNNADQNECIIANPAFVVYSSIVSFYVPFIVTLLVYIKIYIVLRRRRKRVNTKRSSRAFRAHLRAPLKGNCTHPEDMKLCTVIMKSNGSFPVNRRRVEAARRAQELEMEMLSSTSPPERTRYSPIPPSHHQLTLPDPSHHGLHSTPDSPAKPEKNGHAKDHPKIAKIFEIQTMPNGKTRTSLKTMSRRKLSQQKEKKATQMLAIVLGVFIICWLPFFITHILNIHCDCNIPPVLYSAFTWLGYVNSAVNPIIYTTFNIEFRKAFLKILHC
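Tetracycline-induced HEK293 T-REx cells expressing D2 force-coupled to calcium signalling were dye-loaded, exposed to compound for 180 s, then challenged with an EC80 of dopamine; calcium flux was followed kinetically for a further 180 s.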
D2 PAM-1 – positively modulates the human D2 dopamine receptor allosterically; P14416; HEK293 T-REx D2, calcium flux, EC20 dopamine potentiation; potentiation, % at 10 µM; 340,000 compounds, 0.34% hits; AID 485347;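 active = potentiation over 3 SD above the plate norm, cut at about 30% in these data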; also: 0% is about no effect
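Calcium flux readout, no-wash dye, 1 read/s. Inducible HEK293 Trex D2 line, overnight 30 C. Compound alone 180 s (agonist flags), then EC20 dopamine, another 180 s to score potentiation.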
D2 ag-1 – activates the human D2 dopamine receptor; DiscoveRx PathHunter D2 beta-arrestin, luminescence, 90 min; 100% = 57 uM dopamine signal; AID 624465; 360,000 compounds, 0.084% hits; activation, % (no concentration beside the values); P14416; in the data active = activation above about 40%; inconclusive = between about 15% and that limit
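DiscoveRx PathHunter D2 beta-arrestin cells (2,100/well) attached overnight, then compound-stimulated 90 min at 37 C in HBSS/10 mM HEPES/0.1% Tween-20 buffer; beta-galactosidase complementation read by luminescence after 1 h at ambient temperature. Dopamine 57 uM final (EC100) as control.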
D2 ag-2 – agonists of human D2 dopamine receptor; 340,000 compounds, 0.53% hits; HEK293 T-REx D2 cells, calcium flux agonist mode; activation, % at 2 µM; AID 485358; P14416;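 active = activation over 3 SD above normal in the single-dose calcium agonist read, cut at about 30% in these data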; also: 0% is about no effect
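Tetracycline-induced HEK293 Trex cells with D2 receptor force-coupled to calcium signaling, plated overnight at 30 C and loaded with no-wash calcium dye. Calcium flux read kinetically for 180 s after compound addition; responses flag agonists.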
D2 PAM-2 – potentiates the human D2 dopamine receptor allosterically | DiscoveRx D2 beta-arrestin cells, luminescence, 90 min; 100% = 57 uM dopamine signal | potentiation, % (concentration not given with the values) | 360,000 compounds, 0.23% hits | AID 624464; in the data active = potentiation above about 50%; inconclusive = mostly about 30% to 49%
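D2 cells co-treated with compound plus 50 nM dopamine (EC20) for 90 min at 37 deg C to detect potentiation. Beta-arrestin recruitment was read as enzyme-fragment luminescence after 1 h at ambient temperature. Full response was set by 57 uM dopamine.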
* marks the source's active call; other numbers are inactive results; ? = inconclusive; · = no result shown. This is a sample that favours compounds with a hit; in the whole collection about 2.4% have one here.

SMILES	D2 antagonist	D2 PAM-1	D2 ag-1	D2 ag-2	D2 PAM-2
CCCCNCCOCCOc1ccc(C)cc1[N+](=O)[O-]	-1	-31	-1	-1	-16
COc1ccc(CN2CCN(CCCc3ccccc3)CC2)c(OC)c1	-11	-18	·	0	·
COc1ccc(NCC(=O)N/N=C/c2c(C)nn(Cc3ccccc3)c2Cl)cc1	31*	-4	1	-1	0
Cc1nc(Cl)sc1C(=O)Nc1ccccc1Cl	-8	6	2	-1	53*
CN1CCN(c2ncnc3c2ncn3[C@H]2CN(Cc3ccco3)C[C@@H](CO)O2)CC1	·	·	-1	·	-16
CSc1nc(N)c2cn[nH]c2n1	·	·	-1	·	-9
NS(=O)(=O)c1cccc(NC(=O)COC(=O)CCN2C(=O)c3ccccc3C2=O)c1	-18	3	3	1	-2
O=C(CN1CCc2ccccc2C1)N1CCN(S(=O)(=O)c2ccccc2)CC1	7	-11	6	35*	-5
COc1cccc(C2CC(=O)Nc3cc(OC)c(OC)cc32)c1 (configuration not stated)	27	6	3	0	4
CC1CN(CCOc2ccc([N+](=O)[O-])cc2)CC(C)O1 (configuration not stated)	-7	5	-1	-1	-11
C[C@@H]1CN([C@H](C)CO)C(=O)CCCn2nncc2CO[C@@H]1CN(C)S(=O)(=O)c1cccc(F)c1	·	·	0	·	-1
COc1ccc(-c2nnc(SCC(=O)Nc3cc(C)on3)o2)cc1	36*	15	-6	2	-2
CC1CC(OCC(O)CN2CCOCC2)CC(C)(C)C1 (configuration not stated)	46*	-4	1	0	1
COc1ccc(OC)c(S(=O)(=O)NCc2cn3c(C)csc3n2)c1	·	-20	-3	·	-13
CCOc1cccc(OCCCCN2CCCCC2)c1	-10	-18	-2	1	-33
Cc1cccc(N2CCN(C(=O)CCS(=O)(=O)c3ccc4c(c3)oc(=O)n4C)CC2)c1C	15	-10	4	3	-18
CCCn1c(Nc2cccc(OC)c2)nc2ccccc21	39*	4	3	-1	-5
Cc1cc(-c2ccccc2)nc(SCc2ccc(C(=O)O)cc2)n1	-12	4	-3	0	-16
O=C(CC1NCCN(Cc2ccccc2)C1=O)Nc1ccc(Cl)cc1 (configuration not stated)	-4	1	-4	-2	-6
COc1ccc(NC(=O)C(c2ccc(C)cc2)N(C)C(=O)CNC(C)=O)cc1 (configuration not stated)	5	-5	1	-1	-4
COc1ccc(NC(=O)CCCN2C(=O)C3C4C=CC(C4)C3C2=O)c(OC)c1 (configuration not stated)	35*	17	-2	0	5
N=c1sccn1CC(=O)NCCc1ccc(Cl)cc1Cl	39*	-9	-3	0	-24
CCOC(=O)N1CCN(Cc2c(NC(=O)c3ccco3)sc(C)c2C)CC1	7	·	4	0	-4
O=C(Cc1ccc(Cl)cc1)Nc1ccc(Br)cc1	44*	-22	1	0	-26
CC1(C(=O)Nc2cccc(NS(C)(=O)=O)c2)Cc2c(-c3ccc(C(N)=O)cc3)ccnc2O1 (configuration not stated)	·	·	-3	·	0
SMILES	D2 antagonist	D2 PAM-1	D2 ag-1	D2 ag-2	D2 PAM-2
CCCOc1cccc(NC(=O)c2c(-c3ccccc3Cl)noc2C)c1	·	-5	·	·	·
CC(C)N(c1ccccc1)c1ccc(NC(=O)COC(=O)CCN2C(=O)c3cccc([N+](=O)[O-])c3C2=O)cc1	-2	-9	?	-1	61*
S=C(Nc1ccc(Cl)cc1Cl)NC1CCN(Cc2ccccc2)CC1	75*	-26	-2	2	-28
O=C(c1cc(Br)ccc1OC(F)F)N1CCN2CCCC2C1 (configuration not stated)	33*	-3	-1	0	-4
CC1CCCN(CCCNS(=O)(=O)c2cc(Br)cc3c2N(C(=O)C2CC2)CC3)C1 (configuration not stated)	·	·	5	·	-13
CCN1CCN(C(=O)c2ccc3c(c2)N(Cc2ccccc2)C(=O)c2ccccc2S3=O)CC1 (configuration not stated)	27	-22	-3	1	-15
CCCC(=O)Nc1ccc2oc(-c3cncc(Br)c3)nc2c1	39*	8	-1	0	-3
Oc1ccc(N=Cc2ccc(-c3cccs3)s2)cc1	-1	8	12	0	56*
O=C(Cc1cn2ccsc2n1)OCc1nc2ccccc2s1	-6	-10	-2	-1	-35
CCCN(CC(=O)Nc1ccccc1C)C(=O)c1ccc(C(=O)c2ccccc2)cc1	43*	-2	-2	2	-22
Cc1nc2ccccn2c(=O)c1CCN1CCC(C(=O)c2ccc(F)cc2)CC1	95*	-28	-7	-1	-25
Cc1nc2c(o1)C(=O)c1ccccc1C2=Nc1ccccc1	·	·	?	·	51*
Fc1ccc(NC(=S)NCCc2ccc(Cl)cc2)cc1	32*	-2	-1	-1	-15
Cc1ccc(N2CC(C(=O)Nc3cccnc3)CC2=O)cc1C (configuration not stated)	31*	-5	-3	0	-3
Cc1ccc(-c2cnc(C(O)c3ccc(Cl)cc3C)[nH]2)cc1 (configuration not stated)	·	·	2	·	-17
O=C(Nc1cccc(S(=O)(=O)C(F)F)c1)c1ccc(S(=O)(=O)N2CCCC2)cc1	59*	-15	3	-1	4
CCCN(CCC)C(=O)c1cn(CC)c2ccc(S(=O)(=O)N3CCCCC3)cc2c1=O	12	-1	-4	0	-12
Cc1cc(Nc2cc(Cl)ccc2C)n2nc(Cc3ccccc3)nc2n1	·	-12	·	-1	·
COc1cc(C(=O)OCC(=O)Nc2ccccc2C(=O)NC2CC2)c([N+](=O)[O-])cc1OC	34*	-10	-1	0	0
COc1ccc(CN2CCC(N(CCc3ccccc3)Cc3ccccc3)CC2)c(OC)c1	35*	-32	-1	-1	-17
O=C(NC(=S)Nc1ccc(Cl)c(C(=O)O)c1)c1cccc(COc2ccccc2)c1	-1	-8	-2	-1	-14
COc1cccc(CN2CC(C(=O)NCc3cccc(Cl)c3)CCC2=O)c1 (configuration not stated)	-5	-9	4	1	0
O=C(O)COc1ccc2c3c(c(=O)oc2c1)CCC3	39*	2	-5	0	-20
CCOC(=O)Cc1c(C)nc2c(-c3ccc(Cl)cc3)c(C(F)(F)F)nn2c1C	·	-7	·	1	·
COc1ccc(N2CCN(CCCNC(=O)C3CCCN(S(=O)(=O)c4cnc[nH]4)C3)CC2)cc1 (configuration not stated)	-2	34*	-4	-1	-10
CCC1=C(OC(=O)N(CC)CC)N2C(=O)OC(=NCC(=O)OC)[C@]2(Cc2ccccc2)[C@H]2C1=CC[C@H]1C(=O)NC(=O)[C@H]12	53*	-1	-4	1	-6
COc1ccc(Cl)c2c1[nH]c1nc(SCc3ccccn3)nnc12	43*	-10	1	-1	-17
O=C(c1ccc(Cl)c(S(=O)(=O)N2CCCCC2)c1)N1CCCCC1	-8	-5	-4	0	-13
